In PubChem BioAssay (NCI):
About 79,000 compounds went through this panel and 15% of them were active in at least one assay; those are over-represented in the sample as a whole. Unmarked numbers belong to inactive results. Calls of active or inactive are those of the source. Rule as the data show it: active = growth inhibition above about 70%; inactive = the rest.

How the values were obtained:
[1] = NCI Yeast Anticancer Drug Screen. Data for the rad50 strain (AID 155);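 also: 0% = growth of vehicle-only cultures of the same strain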; conditions: S. cerevisiae rad50 strain growth inhibition, active compounds read high
Outline: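 Vehicle-treated cultures provide the reference for the growth inhibition reported for compound-exposed, repair-deficient yeast.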

[2] = NCI Yeast Anticancer Drug Screen. Data for the mec2-1 strain (AID 157); conditions: S. cerevisiae mec2-1 strain, active compounds read high
Outline: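 Readout is yeast growth inhibition, normalised to vehicle-treated controls, in the mec2-1 strain exposed to compound.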

[3] = NCI Yeast Anticancer Drug Screen. Data for the sgs1 mgt1 strain (AID 161);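 also: 0% = growth of cultures given vehicle only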; conditions: S. cerevisiae sgs1 mgt1 strain, active compounds read high
Outline: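 Yeast cells carrying a defined DNA-repair defect were exposed to test compounds. Growth inhibition was measured relative to vehicle-treated controls.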

[4] = NCI Yeast Anticancer Drug Screen. Data for the cln2 rad14 strain (AID 165);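 also: 0% = growth equal to vehicle treated cultures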; conditions: S. cerevisiae cln2 rad14 strain, active compounds read high
Outline: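 Relative to vehicle controls, growth inhibition of compound-treated cln2 rad14 yeast was recorded.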

[5] = NCI Yeast Anticancer Drug Screen. Data for the bub3 strain (AID 167); conditions: S. cerevisiae bub3 mutant strain, active compounds read high
Outline: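 Mutant yeast screening strain plus compound; vehicle-treated cultures serve as the 0% inhibition reference.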

[6] = NCI Yeast Anticancer Drug Screen. Data for the mlh1 rad18 strain (AID 175); conditions: S. cerevisiae mlh1 rad18 strain growth inhibition, active compounds read high
Outline: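 Test agents were incubated with a yeast strain of defined genotype (DNA damage repair defect). Inhibition of growth was derived by comparison with vehicle-exposed cultures.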

[7] = at 5.0 µM (retest, dose inferred, filed as 0.5)
[8] = at 50.0 µM (retest, dose inferred, filed as 5.0)

Row | Structure (SMILES) | growth inhibition [1, 7] [%] | growth inhibition [1, 8] | growth inhibition ([1]; at 50.0 µM) | growth inhibition [2, 7] [%] | growth inhibition [2, 8] | growth inhibition ([2]; at 50.0 µM) | growth inhibition [3, 7] [%] | growth inhibition [3, 8] | growth inhibition ([3]; at 50.0 µM) | growth inhibition [4, 7] [%] | growth inhibition [4, 8] | growth inhibition ([4]; at 50.0 µM) | growth inhibition [5, 7] [%] | growth inhibition [5, 8] | growth inhibition ([5]; at 50.0 µM) | growth inhibition [6, 7] [%] | growth inhibition [6, 8] | growth inhibition ([6]; at 50.0 µM)
1 | CN(C)c1ccc(C=Nc2cncc3ccccc23)cc1 | 0 | -11% | -55.6% | 5 | -9% | -18.6% | -3 | 10% | -12.8% | -20 | -6% | -39.5% | 3 | 4% | -6.05% | 7 | 4% | -7.35%
2 | O=c1[nH]c(C(F)(F)F)c(F)c(=O)[nH]1 | 0 | -2% | 69.3% | 3 | 1% | 93.5% (active) | 2 | 27% | 86.7% (active) | 3 | 5% | 94.1% (active) | -2 | -5% | 63.1% | -2 | -3% | 95% (active)
3 | CNC(=O)OCc1c(-c2ccccc2)c(-c2ccccc2)n(-c2ccc(OC)cc2)c1COC(=O)NC | 26 | 96% (active) | 36.1% | 18 | 98% (active) | 78.3% (active) | 20 | 98% (active) | 82.2% (active) | 26 | 98% (active) | 84.9% (active) | 17 | 99% (active) | 80% (active) | 23 | 97% (active) | 91% (active)
4 | Cc1nc2c(Cl)cccc2c2ccccc12 | 14 | 94% (active) | 94.2% (active) | 4 | 93% (active) | 85.7% (active) | 5 | 95% (active) | 87.5% (active) | -10 | 95% (active) | 88% (active) | -1 | 95% (active) | 93.4% (active) | 18 | 98% (active) | 94.5% (active)
5 | CC1CCC(=NNC(N)=O)CC1 (stereo not given) | -1 | -6% | 3.9% | -11 | -2% | -10.9% | -1 | -4% | 2.45% | -5 | -1% | 34.9% | -3 | -3% | 9.5% | -1 | -4% | -19.2%
6 | O=[N+]([O-])/C=C/C=C/c1ccco1 | -1 | 98% (active) | 99.6% (active) | 3 | 99% (active) | 64.2% | 6 | 94% (active) | 97.2% (active) | 2 | 99% (active) | 99.1% (active) | 7 | 98% (active) | 99.1% (active) | -5 | 98% (active) | 95.8% (active)
7 | O=C(Nc1cccnc1)c1ccc(CSc2ccc(Cl)cc2)o1 | 56 | 97% (active) | 90.6% (active) | 41 | 98% (active) | 92.3% (active) | 48 | 97% (active) | 93.8% (active) | 40 | 94% (active) | 90.8% (active) | 50 | 63% | 92.2% (active) | 57 | 94% (active) | 92.2% (active)
8 | COc1cc(OC)c(/C=C\c2ccnc3ccccc23)c(OC)c1 | 35 | 91% (active) | 81.6% (active) | 32 | 93% (active) | 86.3% (active) | 26 | 96% (active) | 84.7% (active) | 19 | 55% | 37.5% | 22 | 98% (active) | 35% | 41 | 91% (active) | -2.05%
9 | O=Nc1c(O)c2ccccc2c2ccc([N+](=O)[O-])cc12 | 21 | 64% | 69.8% | 48 | 95% (active) | 84.8% (active) | 35 | 87% (active) | 91.7% (active) | 12 | 52% | 42.9% | 20 | 65% | 85.2% (active) | 37 | 90% (active) | 88% (active)
10 | O=C(O)/C(=C\c1ccc(Cl)cc1)c1ccc(C(F)(F)F)cc1[N+](=O)[O-] | 11 | 76% (active) | 94.1% (active) | 8 | 90% (active) | 97.5% (active) | 0 | 91% (active) | 96% (active) | 21 | 84% (active) | 97.6% (active) | 18 | 84% (active) | 96.8% (active) | 25 | 93% (active) | 98.2% (active)
